About 5,700 (36%) of roughly 16,000 compounds were called active. Inconclusive results (about 24%) are left out. This is one part of the list. Values without a mark were called inactive. The call rests on the fitted dose curve; in most records, active means well fitted curve in the direction sought with a large enough effect; inconclusive means small, poorly fitted or top-dose-only effect, or effect the other way; inactive means no such curve, though single readings can be large or run the other way.
target: Cytochrome P450 1A2 (Homo sapiens) (UniProt P05177); test: Cytochrome panel assay with activity outcomes; settings: recombinant CYP, pro-luciferin dealkylation, luminescence, p450-cyp1a2; series mostly up to 57.1 µM; activity, negative = inhibition: at the top concentration
On the % scale 0 is the no-effect control and ±100 the full control effect.

Chain of Cytochrome P450 1A2 (Homo sapiens) (P05177 whole entry, looked up): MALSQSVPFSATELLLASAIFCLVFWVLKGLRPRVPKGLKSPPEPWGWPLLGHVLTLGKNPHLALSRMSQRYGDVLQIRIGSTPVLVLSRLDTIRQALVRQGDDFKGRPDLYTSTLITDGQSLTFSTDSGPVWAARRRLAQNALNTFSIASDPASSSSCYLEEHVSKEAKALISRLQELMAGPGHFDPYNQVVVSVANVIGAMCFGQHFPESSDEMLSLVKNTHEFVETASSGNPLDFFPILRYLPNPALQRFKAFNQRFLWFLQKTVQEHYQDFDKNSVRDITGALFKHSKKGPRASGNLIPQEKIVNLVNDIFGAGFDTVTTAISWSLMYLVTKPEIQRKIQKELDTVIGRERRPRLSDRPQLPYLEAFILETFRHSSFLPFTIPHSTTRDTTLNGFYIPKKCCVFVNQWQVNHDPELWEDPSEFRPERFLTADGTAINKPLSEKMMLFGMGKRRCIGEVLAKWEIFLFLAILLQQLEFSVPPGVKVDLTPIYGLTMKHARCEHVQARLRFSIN

Question: With `COc1cc(OC)c(C#N)c(S(=O)(=O)Cc2ccccc2)c1` as the molecule, how does the AC50 read?
Answer: 15.8 µM (active)

Question: With `c1ccc(CSc2ncnc3c2sc2nc(N4CCOCC4)c4c(c23)CCCC4)cc1` as the molecule, how does the “activity, negative = inhibition” value read?
Answer: -8.51% (inactive)

Question: `CCC(CC)C(=O)Nc1cccc(C(=O)Nc2ccc(OC)cc2[N+](=O)[O-])c1` was tested. Which “activity, negative = inhibition” value did it give?
Answer: -2.86% (inactive)

Question: How did the “activity, negative = inhibition” value turn out when `Cc1cccc(C)c1-n1c(SCC(=O)NCc2ccco2)nc2ccccc2c1=O` was run?
Answer: -8.08% (inactive)

Question: For `C[C@@]1(CCOCc2ccccc2)NC(=O)NC1=O`, which activity, negative = inhibition is on record?
Answer: -13.5% [at 11.4 µM]

Question: For `O=C(Nc1cccc(-c2nc3ncccc3o2)c1)c1sc2ccccc2c1Cl`, which AC50 is on record?
Answer: 0.708 µM (active)

Question: How did the AC50 turn out when `O=C(O)CSc1nnc2c3ccccc3c3ccccc3c2n1` was run?
Answer: 0.0794 µM (active)

Question: For `Fc1ccc(Nc2nc(-c3ccoc3)nc3ccccc23)cc1`, which AC50 is on record?
Answer: 0.316 µM (active)

Question: How did the AC50 turn out when `C=CCn1c(NCc2ccccc2)nc2ccccc21` was run?
Answer: 10 µM (active)

Question: For `CCCCCC(=O)Nc1cccc(-c2nc3ncccc3o2)c1`, which AC50 is on record?
Answer: 2 µM (active)

Question: How did the “activity, negative = inhibition” value turn out when `CC(C)CN1CCC2(CC1)CCN(C(=O)c1cccn1C)CC2` was run?
Answer: 9.28% (inactive)

Question: `COCCCN1C(=O)C(=O)/C(=C(/O)c2ccc(OC)cc2C)C1c1cccnc1` (stereo not given) was tested. Which “activity, negative = inhibition” value did it give?
Answer: 3% (inactive)

Question: `Cc1ccc(CS(=O)(=O)CCC(=O)N2CCOCC2)cc1` was tested. Which “activity, negative = inhibition” value did it give?
Answer: -4.66% (inactive)

Question: Which AC50 does the source give for `COc1ccc(N2CCC(CNC(=O)Nc3ccc(OC)cc3OC)C2)cc1` (stereo not given) here?
Answer: 12.6 µM (active)

Question: Which AC50 does the source give for `COc1ccc(NC(=O)NCc2cccn2C)c(OC)c1` here?
Answer: 15.8 µM (active)

Question: How did the AC50 turn out when `COc1ccc(OC)c(NC(=O)Cn2cccc2)c1` was run?
Answer: 6.31 µM (active)

Question: For `c1ccc(C2CCC(N3CCC(N4CCCCC4)CC3)CC2)cc1` (stereo not given), which “activity, negative = inhibition” value is on record?
Answer: -5.53% (inactive)

Question: Which AC50 does the source give for `c1ccc2c(Nc3ccncc3)nc(-c3ccoc3)nc2c1` here?
Answer: 0.158 µM (active)

Question: For `CN(c1ccc(C(=O)NCC2CCCO2)cc1)S(=O)(=O)c1ccccc1` (stereo not given), which “activity, negative = inhibition” value is on record?
Answer: 0.0846% (inactive)

Question: With `CN(Cc1ccco1)c1ncncc1-c1ccoc1` as the molecule, how does the AC50 read?
Answer: 15.8 µM (active)

Question: Which “activity, negative = inhibition” value does the source give for `CCCC(=O)Nc1ccc(C(=O)Nc2cc(C(F)(F)F)ccc2Cl)cc1` here?
Answer: -21.8% (inactive)

Question: For `NC(N)=Nc1ccc(Cl)cc1`, which “activity, negative = inhibition” value is on record?
Answer: -11.8% (inactive)

Question: For `CO[C@@H]1COC(=O)C/C=C\[C@H](C)COC(=O)[C@H](Cc2ccccc2)NC(=O)C/C=C\[C@H]1C`, which activity, negative = inhibition is on record?
Answer: 4.04% [at 11.4 µM]

Question: For `COc1ccc2c(c1)C(=NN)c1cc(OC)ccc1-2`, which AC50 is on record?
Answer: 0.112 µM (active)

Question: For `CCN(CC)CCCCCCCCOC(=O)c1cc(OC)c(OC)c(OC)c1`, which “activity, negative = inhibition” value is on record?
Answer: -7.41% (inactive)

Question: With `c1ccc(Nc2nc(-c3ccoc3)nc3ccccc23)cc1` as the molecule, how does the AC50 read?
Answer: 0.2 µM (active)

Question: With `Cc1cc2c(s1)CCCCC(=O)N2` as the molecule, how does the “activity, negative = inhibition” value read?
Answer: -20.4% (inactive)

Question: Which AC50 does the source give for `O=C(CSc1ccc(Cl)cc1)Nc1cccc(-c2nc3ncccc3o2)c1` here?
Answer: 8.91 µM (active)

Question: `CN(Cc1ccco1)c1ncncc1-c1cccnc1` was tested. Which AC50 did it give?
Answer: 5.01 µM (active)

Question: For `C=CCSc1nc2ccccc2n1C(=O)/C=C/c1cc(OC)c(OC)c(OC)c1`, which AC50 is on record?
Answer: 7.08 µM (active)

Question: How did the “activity, negative = inhibition” value turn out when `Cc1ccc(-n2c(C)cc(/C=C(\C#N)C(=O)NCC3CCCO3)c2C)cc1` (stereo not given) was run?
Answer: -16.2% (inactive)

Question: `Fc1cccc(F)c1C(Nc1nncs1)Nc1nncs1` was tested. Which activity, negative = inhibition did it give?
Answer: 12.3% [at 2.29 µM]

Question: `COC(=O)N1CCC2(CCN(C(=O)Nc3ccccc3)CC2)CC1` was tested. Which “activity, negative = inhibition” value did it give?
Answer: -5.21% (inactive)

Question: With `NC(=O)CN1CCN(c2nc(-c3ccc(F)cc3)cs2)CC1` as the molecule, how does the AC50 read?
Answer: 2.51 µM (active)

Question: `CN(C)c1ccc(-c2cncnc2N(C)Cc2ccco2)cc1` was tested. Which AC50 did it give?
Answer: 0.631 µM (active)

Question: `CCOc1ccc(C2C(C(=O)O)c3ccccc3C(=O)N2CCN2CCOCC2)cc1` (stereo not given) was tested. Which “activity, negative = inhibition” value did it give?
Answer: -19.1% (inactive)

Question: `CN(Cc1ccco1)c1ncncc1-c1ccc2c(c1)OCO2` was tested. Which AC50 did it give?
Answer: 0.2 µM (active)

Question: With `CCc1cc2c(nc1CC)CCN(CC/C(C)=N/OC[C@@H](O)COCc1ccco1)C2` as the molecule, how does the activity, negative = inhibition read?
Answer: -8.65% [at 11.4 µM]

Question: For `CCOCc1cnc(C)nc1NCC(=O)c1c(C)[nH]c2ccccc12`, which “activity, negative = inhibition” value is on record?
Answer: 9.26% (inactive)

Question: Which “activity, negative = inhibition” value does the source give for `Cc1ccc(CS(=O)(=O)CCC(=O)NCCCOC(C)C)cc1` here?
Answer: -27.3% (inactive)

Question: How did the “activity, negative = inhibition” value turn out when `O=C(NCc1ccc(F)cc1)C1CCN(S(=O)(=O)N2CCCCC2)CC1` was run?
Answer: -2.81% (inactive)

Question: How did the AC50 turn out when `COc1cccc(-c2cncnc2N(C)Cc2ccco2)c1` was run?
Answer: 10 µM (active)

Question: How did the AC50 turn out when `CNc1nc(-c2ccoc2)nc2ccccc12` was run?
Answer: 0.398 µM (active)

Question: Which “activity, negative = inhibition” value does the source give for `CC(=O)N1CCC2(CCCN(Cc3ccccc3)C2)CC1` here?
Answer: 9.1% (inactive)

Question: How did the activity, negative = inhibition turn out when `O=C1[C@H]2[C@H]3[C@H](O)[C@H](O)C/C(=N/OCc4ccccc4)[C@H]3CC[C@@H]2C(=O)N1C[C@@H]1CCCO1` was run?
Answer: -4.81% [at 11.4 µM]

Question: `Cc1cn([C@H]2C[C@H](O)[C@@H](COC(N)=O)O2)c(=O)[nH]c1=O` was tested. Which activity, negative = inhibition did it give?
Answer: -14.6% [at 2.29 µM]

Question: `CC(C)CNC(=O)O` was tested. Which activity, negative = inhibition did it give?
Answer: -14.2% [at 11.4 µM]

Question: For `COc1ccc(NC(=O)Cn2cccc2)c(OC)c1`, which AC50 is on record?
Answer: 5.01 µM (active)

Question: How did the AC50 turn out when `CN(C)C(=O)CSC1c2ccccc2C(=O)N1c1ccccc1` (stereo not given) was run?
Answer: 12.6 µM (active)

Question: How did the activity, negative = inhibition turn out when `OCCCN=C1CCCCC1` was run?
Answer: -9.6% [at 11.4 µM]
